{"source": "PubChem BioAssay AID1159580", "about": "(chemical genetic matrix, 2015)", "assay": "chemical genetic growth profiling, strain panel (AID 1159580);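 further: tested at 20 µM; growth read once vehicle control cultures reached saturation at 30 °C; 1 = growth at the plate median or of vehicle wells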", "conditions": "growth OD", "note": "The campaign covered roughly 5,500 compounds. About 2,000 (36%) were called active. Another 18% or so got no clear call; they are omitted. Some of the results follow. A number with no mark means an inactive call. No stated cut-off is given here; in the data, active means normalized growth mostly below about 0.91 (no sharp cut-off); inconclusive means no clear call, values can overlap the other calls; inactive means mostly above about 0.92."}
{"smiles": "O=c1c(-c2cc(O)c(O)c(O)c2)coc2cc(O)c(O)c(O)c12", "values": [{"measurement": "normalized growth", "setting": "S. cerevisiae deletion strains, locus YJL187C, strain SWE1, stronger effect = lower value", "result": 0.975}, {"measurement": "normalized growth", "setting": "S. cerevisiae deletion strains, locus YJR043C, strain POL32, stronger effect = lower value", "result": "0.752 (active)"}, {"measurement": "normalized growth", "setting": "S. cerevisiae deletion strains, locus YJR075W, strain HOC1, stronger effect = lower value", "result": 0.929}, {"measurement": "normalized growth", "setting": "S. cerevisiae deletion strains, locus YKL009W, strain mrt4, stronger effect = lower value", "result": 1.07}, {"measurement": "normalized growth", "setting": "S. cerevisiae deletion strains, locus YKL068W, stronger effect = lower value", "result": 1.01}, {"measurement": "normalized growth", "setting": "S. cerevisiae deletion strains, locus YKL085W, strain MDH1 (second series), stronger effect = lower value", "result": 1.02}, {"measurement": "normalized growth", "setting": "S. cerevisiae deletion strains, locus YKL085W, strain MDH1, stronger effect = lower value", "result": 1.02}, {"measurement": "normalized growth", "setting": "S. cerevisiae deletion strains, locus YKL160W, strain elf1, stronger effect = lower value", "result": 0.952}, {"measurement": "normalized growth", "setting": "S. cerevisiae deletion strains, locus YKL190W, strain CNB1, stronger effect = lower value", "result": "0.86 (active)"}, {"measurement": "normalized growth", "setting": "S. cerevisiae deletion strains, locus YKR001C, strain vps1, stronger effect = lower value", "result": 0.987}, {"measurement": "normalized growth", "setting": "S. cerevisiae deletion strains, locus YKR026C, strain gcn3, stronger effect = lower value", "result": 0.995}, {"measurement": "normalized growth", "setting": "S. cerevisiae deletion strains, locus YKR091W, strain srl3, stronger effect = lower value", "result": 1.02}, {"measurement": "normalized growth", "setting": "S. cerevisiae deletion strains, locus YLL001W, strain dnm1, stronger effect = lower value", "result": 0.965}, {"measurement": "normalized growth", "setting": "S. cerevisiae deletion strains, locus YLL026W, stronger effect = lower value", "result": 1.01}, {"measurement": "normalized growth", "setting": "S. cerevisiae deletion strains, locus YLL041C, strain sdh2, stronger effect = lower value", "result": 1}, {"measurement": "normalized growth", "setting": "S. cerevisiae deletion strains, locus YLR027C, strain aat2, stronger effect = lower value", "result": 0.974}, {"measurement": "normalized growth", "setting": "S. cerevisiae deletion strains, locus YLR039C, strain RIC1, stronger effect = lower value", "result": "0.626 (active)"}, {"measurement": "normalized growth", "setting": "S. cerevisiae deletion strains, locus YLR058C, strain SHM2, stronger effect = lower value", "result": "0.377 (active)"}, {"measurement": "normalized growth", "setting": "S. cerevisiae deletion strains, locus YLR102C, strain apc9, stronger effect = lower value", "result": 1}, {"measurement": "normalized growth", "setting": "S. cerevisiae deletion strains, locus YLR221C, strain rsa3, stronger effect = lower value", "result": 0.981}, {"measurement": "normalized growth", "setting": "S. cerevisiae deletion strains, locus YLR258W, strain gsy2, stronger effect = lower value", "result": 0.988}, {"measurement": "normalized growth", "setting": "S. cerevisiae deletion strains, locus YLR262C, strain YPT6 (second series), stronger effect = lower value", "result": 0.889}, {"measurement": "normalized growth", "setting": "S. cerevisiae deletion strains, locus YLR262C, strain YPT6, stronger effect = lower value", "result": 0.758}, {"measurement": "normalized growth", "setting": "S. cerevisiae deletion strains, locus YLR268W, strain sec22, stronger effect = lower value", "result": 0.898}, {"measurement": "normalized growth", "setting": "S. cerevisiae deletion strains, locus YLR320W, strain mms22, stronger effect = lower value", "result": 0.941}, {"measurement": "normalized growth", "setting": "S. cerevisiae deletion strains, locus YLR330W, strain CHS5, stronger effect = lower value", "result": 0.93}, {"measurement": "normalized growth", "setting": "S. cerevisiae deletion strains, locus YLR342W, strain FKS1 (second series), stronger effect = lower value", "result": "0.648 (active)"}, {"measurement": "normalized growth", "setting": "S. cerevisiae deletion strains, locus YLR342W, strain FKS1, stronger effect = lower value", "result": 0.954}, {"measurement": "normalized growth", "setting": "S. cerevisiae deletion strains, locus YLR357W, strain rsc2, stronger effect = lower value", "result": "0.753 (active)"}, {"measurement": "normalized growth", "setting": "S. cerevisiae deletion strains, locus YLR370C, strain arc18, stronger effect = lower value", "result": 0.911}, {"measurement": "normalized growth", "setting": "S. cerevisiae deletion strains, locus YLR371W, strain rom2, stronger effect = lower value", "result": "0.885 (active)"}, {"measurement": "normalized growth", "setting": "S. cerevisiae deletion strains, locus YLR384C, strain iki3, stronger effect = lower value", "result": 1}, {"measurement": "normalized growth", "setting": "S. cerevisiae deletion strains, locus YLR418C, strain cdc73, stronger effect = lower value", "result": "0.797 (active)"}, {"measurement": "normalized growth", "setting": "S. cerevisiae deletion strains, locus YML016C, strain PPZ1, stronger effect = lower value", "result": "0.853 (active)"}, {"measurement": "normalized growth", "setting": "S. cerevisiae deletion strains, locus YML032C, strain rad52, stronger effect = lower value", "result": "0.905 (active)"}, {"measurement": "normalized growth", "setting": "S. cerevisiae deletion strains, locus YML120C, strain ndi1, stronger effect = lower value", "result": "0.747 (active)"}, {"measurement": "normalized growth", "setting": "S. cerevisiae deletion strains, locus YML124C, strain tub3, stronger effect = lower value", "result": 0.99}, {"measurement": "normalized growth", "setting": "S. cerevisiae deletion strains, locus YMR058W, strain fet3, stronger effect = lower value", "result": "0.761 (active)"}, {"measurement": "normalized growth", "setting": "S. cerevisiae deletion strains, locus YMR078C, strain ctf18, stronger effect = lower value", "result": 0.994}, {"measurement": "normalized growth", "setting": "S. cerevisiae deletion strains, locus YMR125W, strain sto1, stronger effect = lower value", "result": 1.06}, {"measurement": "normalized growth", "setting": "S. cerevisiae deletion strains, locus YMR129W, stronger effect = lower value", "result": 1.03}, {"measurement": "normalized growth", "setting": "S. cerevisiae deletion strains, locus YMR205C, strain PFK2, stronger effect = lower value", "result": 0.961}, {"measurement": "normalized growth", "setting": "S. cerevisiae deletion strains, locus YMR223W, strain ubp8, stronger effect = lower value", "result": 0.94}, {"measurement": "normalized growth", "setting": "S. cerevisiae deletion strains, locus YMR231W, strain pep5, stronger effect = lower value", "result": "0.821 (active)"}, {"measurement": "normalized growth", "setting": "S. cerevisiae deletion strains, locus YMR307W, strain GAS1, stronger effect = lower value", "result": 0.638}, {"measurement": "normalized growth", "setting": "S. cerevisiae deletion strains, locus YNL067W, strain RPL9B, stronger effect = lower value", "result": "0.841 (active)"}, {"measurement": "normalized growth", "setting": "S. cerevisiae deletion strains, locus YNL071W, strain lat1, stronger effect = lower value", "result": 1.01}, {"measurement": "normalized growth", "setting": "S. cerevisiae deletion strains, locus YNL153C, strain GIM3, stronger effect = lower value", "result": "0.582 (active)"}, {"measurement": "normalized growth", "setting": "S. cerevisiae deletion strains, locus YNL209W, strain ssb2, stronger effect = lower value", "result": "0.804 (active)"}, {"measurement": "normalized growth", "setting": "S. cerevisiae deletion strains, locus YNL233W, strain BNI4, stronger effect = lower value", "result": 0.876}, {"measurement": "normalized growth", "setting": "S. cerevisiae deletion strains, locus YNL248C, strain rpa49, stronger effect = lower value", "result": 0.935}, {"measurement": "normalized growth", "setting": "S. cerevisiae deletion strains, locus YNL250W, strain rad50, stronger effect = lower value", "result": 0.998}, {"measurement": "normalized growth", "setting": "S. cerevisiae deletion strains, locus YNL271C, strain bni1, stronger effect = lower value", "result": 0.986}, {"measurement": "normalized growth", "setting": "S. cerevisiae deletion strains, locus YNL298W, strain CLA4, stronger effect = lower value", "result": 0.974}, {"measurement": "normalized growth", "setting": "S. cerevisiae deletion strains, locus YNL307C, strain MCK1, stronger effect = lower value", "result": 0.986}, {"measurement": "normalized growth", "setting": "S. cerevisiae deletion strains, locus YNL322C, strain KRE1 (second series), stronger effect = lower value", "result": 1.01}, {"measurement": "normalized growth", "setting": "S. cerevisiae deletion strains, locus YNR049C, strain mso1, stronger effect = lower value", "result": 1.01}, {"measurement": "normalized growth", "setting": "S. cerevisiae deletion strains, locus YNR052C, strain pop2, stronger effect = lower value", "result": "0.695 (active)"}, {"measurement": "normalized growth", "setting": "S. cerevisiae deletion strains, locus YOL012C, strain htz1", "result": 0.414}, {"measurement": "normalized growth", "setting": "S. cerevisiae deletion strains, locus YOL147C, strain pex11, stronger effect = lower value", "result": "0.865 (active)"}, {"measurement": "normalized growth", "setting": "S. cerevisiae deletion strains, locus YOR001W, strain rrp6, stronger effect = lower value", "result": 0.949}, {"measurement": "normalized growth", "setting": "S. cerevisiae deletion strains, locus YOR061W, strain CKA2, stronger effect = lower value", "result": "0.87 (active)"}, {"measurement": "normalized growth", "setting": "S. cerevisiae deletion strains, locus YOR069W, strain VPS5, stronger effect = lower value", "result": "0.926 (active)"}, {"measurement": "normalized growth", "setting": "S. cerevisiae deletion strains, locus YOR070C, strain gyp1, stronger effect = lower value", "result": 0.978}, {"measurement": "normalized growth", "setting": "S. cerevisiae deletion strains, locus YOR080W, strain dia2, stronger effect = lower value", "result": 0.975}, {"measurement": "normalized growth", "setting": "S. cerevisiae deletion strains, locus YOR083W, strain WHI5, stronger effect = lower value", "result": 0.903}, {"measurement": "normalized growth", "setting": "S. cerevisiae deletion strains, locus YOR106W, strain vam3, stronger effect = lower value", "result": "0.686 (active)"}, {"measurement": "normalized growth", "setting": "S. cerevisiae deletion strains, locus YOR136W, strain idh2, stronger effect = lower value", "result": 0.987}, {"measurement": "normalized growth", "setting": "S. cerevisiae deletion strains, locus YOR144C, strain elg1, stronger effect = lower value", "result": "0.915 (active)"}, {"measurement": "normalized growth", "setting": "S. cerevisiae deletion strains, locus YOR184W, strain ser1, stronger effect = lower value", "result": 0.88}, {"measurement": "normalized growth", "setting": "S. cerevisiae deletion strains, locus YOR265W, strain rbl2, stronger effect = lower value", "result": 1}, {"measurement": "normalized growth", "setting": "S. cerevisiae deletion strains, locus YOR270C, strain vph1, stronger effect = lower value", "result": "0.572 (active)"}, {"measurement": "normalized growth", "setting": "S. cerevisiae deletion strains, locus YOR290C, strain snf2, stronger effect = lower value", "result": "0.344 (active)"}, {"measurement": "normalized growth", "setting": "S. cerevisiae deletion strains, locus YOR316C, strain cot1, stronger effect = lower value", "result": 1}, {"measurement": "normalized growth", "setting": "S. cerevisiae deletion strains, locus YPL051W, strain arl3, stronger effect = lower value", "result": "0.817 (active)"}, {"measurement": "normalized growth", "setting": "S. cerevisiae deletion strains, locus YPL055C, strain LGE1, stronger effect = lower value", "result": 0.783}, {"measurement": "normalized growth", "setting": "S. cerevisiae deletion strains, locus YPL078C, strain atp4, stronger effect = lower value", "result": "0.856 (active)"}, {"measurement": "normalized growth", "setting": "S. cerevisiae deletion strains, locus YPL106C, strain sse1, stronger effect = lower value", "result": 0.91}, {"measurement": "normalized growth", "setting": "S. cerevisiae deletion strains, locus YPL240C, strain hsp82, stronger effect = lower value", "result": 0.988}, {"measurement": "normalized growth", "setting": "S. cerevisiae deletion strains, locus YPL241C, strain CIN2, stronger effect = lower value", "result": 0.948}, {"measurement": "normalized growth", "setting": "S. cerevisiae deletion strains, locus YPR119W, strain clb2, stronger effect = lower value", "result": 1.02}, {"measurement": "normalized growth", "setting": "S. cerevisiae deletion strains, locus YPR141C, strain kar3, stronger effect = lower value", "result": 1}, {"measurement": "normalized growth", "setting": "S. cerevisiae deletion strains, locus YPR163C, strain tif3, stronger effect = lower value", "result": 0.998}, {"measurement": "normalized growth", "setting": "S. cerevisiae deletion strains, locus YPR167C, strain met16, stronger effect = lower value", "result": 1.01}, {"measurement": "normalized growth", "setting": "S. cerevisiae deletion strains, strain wtn01, stronger effect = lower value", "result": 0.934}, {"measurement": "normalized growth", "setting": "S. cerevisiae strains, strain wild type, stronger effect = lower value", "result": "0.78 (active)"}]}
